Test results as given in PubChem BioAssay (NCI).
About 83,000 compounds went through this panel and 20% of them were active in at least one assay; those are over-represented in the sample as a whole.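 Growth was measured after 48 h exposure to one concentration of compound in 96-well plates. Values under 10 count as active.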 Activity calls are given as the source filed them.

tested on: TK-10 renal; test: NCI-60 one-dose screen, 48 h (100 = growth as untreated, 0 = no growth, -100 = all killed); conditions: 10 µM unless noted

| Compound | growth |
| --- | --- |
| O=C(O)c1ccccc1NCc1ccco1 | 64.7% (inactive) |
| C/C(=C\c1cc(Cl)ccc1OCC(=O)O)[N+](=O)[O-] | 116% (inactive) |
| CSC[C@H](NC(=O)COc1cccc2cnccc12)C(=O)NC(Cc1ccccc1)C(O)C(=O)N1CSC[C@H]1C(=O)NC(C)(C)C (some centres not stated) | 139% (inactive) |
| COC1=CC(=O)c2nc(Cl)ccc2C1=O | 84.2% (inactive) |
| CCOC(=O)CCCC(=O)OCC | 101% (inactive) |
| N#Cc1ccc(NC(=O)Nc2cccc(C#N)c2)cc1 | 113% (inactive) |
| CC(C)=C(NC(=O)c1ccccc1)C(=O)O | 106% (inactive) |
| Cc1cc2nc(CC(=O)c3cccc([N+](=O)[O-])c3)c(=O)[nH]c2cc1C | 115% (inactive) |
| COc1cc(C(=O)N/N=C/c2cccc([N+](=O)[O-])c2)cc(OC)c1OC | 81.1% (inactive) |
| CN(C)C(C)(C)CC(C)(C)C | 143% (inactive) |
| O=c1cc(-c2ccccc2)[nH]c2c1CCCC2 | 34.5% (inactive) |
| CC1(c2ccccc2)NC(=O)NC1=O (configuration not stated) | 98.8% (inactive) |
| CCCNC(=O)c1ccc(S(N)(=O)=O)cc1 | 119% (inactive) |
| COC(=O)c1[nH]c(=O)c(C#N)c(C(=O)OC)c1C(=O)c1ccccc1 | 143% (inactive) |
| O=C(O)[C@@H]1[C@H]2C[C@H]3c4[nH]c5ccccc5c4CCN3C[C@@H]2CC[C@@H]1O | 104% (inactive) |
| CCCCOC(OCCCC)c1ccccc1 | 107% (inactive) |
| CC1(O)OC(COc2ccc(Cl)cc2)COC1O (configuration not stated) | 108% (inactive) |
| CC(C)=NNc1ccc([N+](=O)[O-])cc1[N+](=O)[O-] | 96.9% (inactive) |

| Compound | growth |
| --- | --- |
| CC(=O)CC(=O)N(C)C | 98.4% (inactive) |
| Nc1ccc(N=Nc2ccc(S(=O)(=O)O)cc2)c2ccccc12 | 140% (inactive) |
| COc1cc(OC)c2ccc(=O)oc2c1 | 101% (inactive) |
| c1ccc(Sc2ccccc2)cc1 | 101% (inactive) |
| Cc1ccc(/C=C2\SC(=S)N(c3ccc(F)cc3)C2=O)o1 | 102% (inactive) |
| COc1ccc2c(NCCCCCCCCNc3c4ccccc4nc4cc(OC)ccc34)c3ccccc3nc2c1 | -72.9% (active) |
| O=C(NCCNC(=O)c1ccc(Cl)cc1Cl)c1ccc(Cl)cc1Cl | 120% (inactive) |
| Cc1nc2ccccc2c2nnc(SCC(=O)N(Cc3ccccc3)c3ccccc3)n12 | 189% (inactive) |
| CCCCC(O)c1ccccc1 (configuration not stated) | 106% (inactive) |
| O=C1Cc2ccccc2C(=O)O1 | 110% (inactive) |
| Nc1nc(OCc2ccccc2)c2[nH]cnc2n1 | 82.1% (inactive) |
| Cc1c(C(=O)O)c(=O)n(-c2ccccc2)n1C | 123% (inactive) |
| COc1cc(/C=C/C(=O)c2ccccc2)cc(OC)c1OC | 112% (inactive) |
| O=[N+]([O-])c1ccc(-c2noc(-c3cccs3)n2)cc1 | 101% (inactive) |
| CC(=O)OCC1OC(OC2=C(CC=C(C)C)C(=O)c3ccccc3C2=O)C(OC(C)=O)C(OC(C)=O)C1OC(C)=O (configuration not stated) | 87.4% (inactive) |
| CCCCC/C=N/Nc1nc(C)cc(=O)[nH]1 | 108% (inactive) |
| [O-][N+](=Nc1cccc(Cl)c1)c1cccc(Cl)c1 | 108% (inactive) |
| COc1ccc(-c2cc3c(nn2)-c2ccccc2C3=O)cc1 | 32.1% (inactive) |

tested on: ACHN renal; test: as above; conditions: 10 µM

| Compound | growth |
| --- | --- |
| O=C(O)c1ccccc1NCc1ccco1 | 115% (inactive) |
| C/C(=C\c1cc(Cl)ccc1OCC(=O)O)[N+](=O)[O-] | 106% (inactive) |
| CSC[C@H](NC(=O)COc1cccc2cnccc12)C(=O)NC(Cc1ccccc1)C(O)C(=O)N1CSC[C@H]1C(=O)NC(C)(C)C (some centres not stated) | 109% (inactive) |
| COC1=CC(=O)c2nc(Cl)ccc2C1=O | 42.6% (inactive) |
| N#Cc1ccc(NC(=O)Nc2cccc(C#N)c2)cc1 | 92.5% (inactive) |
| CC(C)=C(NC(=O)c1ccccc1)C(=O)O | 106% (inactive) |
| COc1cc(C(=O)N/N=C/c2cccc([N+](=O)[O-])c2)cc(OC)c1OC | 79.9% (inactive) |
| CN(C)C(C)(C)CC(C)(C)C | 100% (inactive) |
| O=c1cc(-c2ccccc2)[nH]c2c1CCCC2 | 40.5% (inactive) |
| CC1(c2ccccc2)NC(=O)NC1=O (configuration not stated) | 107% (inactive) |
| CCCNC(=O)c1ccc(S(N)(=O)=O)cc1 | 101% (inactive) |
| COC(=O)c1[nH]c(=O)c(C#N)c(C(=O)OC)c1C(=O)c1ccccc1 | 98.1% (inactive) |
| O=C(O)[C@@H]1[C@H]2C[C@H]3c4[nH]c5ccccc5c4CCN3C[C@@H]2CC[C@@H]1O | 100% (inactive) |
| CCCCOC(OCCCC)c1ccccc1 | 109% (inactive) |
| CC1(O)OC(COc2ccc(Cl)cc2)COC1O (configuration not stated) | 103% (inactive) |
| CNc1nc(NC)c2cn[nH]c2n1 | 108% (inactive) |
| CC(C)=NNc1ccc([N+](=O)[O-])cc1[N+](=O)[O-] | 64.8% (inactive) |
| CC(=O)CC(=O)N(C)C | 103% (inactive) |

| Compound | growth |
| --- | --- |
| Nc1ccc(N=Nc2ccc(S(=O)(=O)O)cc2)c2ccccc12 | 99.2% (inactive) |
| COc1cc(OC)c2ccc(=O)oc2c1 | 104% (inactive) |
| c1ccc(Sc2ccccc2)cc1 | 108% (inactive) |
| Cc1ccc(/C=C2\SC(=S)N(c3ccc(F)cc3)C2=O)o1 | 48.6% (inactive) |
| COc1ccc2c(NCCCCCCCCNc3c4ccccc4nc4cc(OC)ccc34)c3ccccc3nc2c1 | -100% (active) |
| O=C(NCCNC(=O)c1ccc(Cl)cc1Cl)c1ccc(Cl)cc1Cl | 110% (inactive) |
| CC1C(=O)c2ccccc2CC1C(=O)O (configuration not stated) | 98.5% (inactive) |
| Cc1nc2ccccc2c2nnc(SCC(=O)N(Cc3ccccc3)c3ccccc3)n12 | 92.8% (inactive) |
| CCCCC(O)c1ccccc1 (configuration not stated) | 110% (inactive) |
| O=S(=O)(O)c1ccc(O)c2ccccc12 | 100% (inactive) |
| O=C1Cc2ccccc2C(=O)O1 | 111% (inactive) |
| Nc1nc(OCc2ccccc2)c2[nH]cnc2n1 | 73.5% (inactive) |
| Cc1c(C(=O)O)c(=O)n(-c2ccccc2)n1C | 109% (inactive) |
| O=[N+]([O-])c1ccc(-c2noc(-c3cccs3)n2)cc1 | 60.2% (inactive) |
| CC(=O)OCC1OC(OC2=C(CC=C(C)C)C(=O)c3ccccc3C2=O)C(OC(C)=O)C(OC(C)=O)C1OC(C)=O (configuration not stated) | 12.8% (inactive) |
| CCCCC/C=N/Nc1nc(C)cc(=O)[nH]1 | 102% (inactive) |
| [O-][N+](=Nc1cccc(Cl)c1)c1cccc(Cl)c1 | 94.3% (inactive) |
| COc1ccc(-c2cc3c(nn2)-c2ccccc2C3=O)cc1 | 73.5% (inactive) |
